From PubChem BioAssay (Tox21) come the findings set out here.

SMILES strings stand for the structures. Results filed as inconclusive are left out. Entries that show only a call come without a potency. Activity calls are given as the source filed them. Unless noted, calls come from the whole dose curve; as a rule, active = well fitted curve in the direction sought with a large enough effect in the repeat runs; inconclusive = weak or mixed curves; inactive = no such curve, though single readings can be large; an effect the other way counts as inactive or inconclusive.

Test system in the first assay: not listed separately
In words: qHTS assay to identify small molecule agonists of the estrogen related receptor (ERR) signaling pathway (AID 1224820). Conditions: ERR reporter cell line, luciferase agonist mode; series mostly up to 46.1 µM. Summed up:
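Quantitative HTS of the LOPAC library used NTP ERR reporter cells treated 18 h at 37 C. Signal is luminescence after One-Glo addition and a 30 min room-temperature incubation.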
On the technique in general: In qHTS, concentration-response curves come from the screen itself.
On to `C=CCN1CCc2c(cc(O)c(O)c2Br)[C@@H](c2ccccc2)C1`, for which the Potency entry is “inactive”.

Take `COc1ccc(/C=C/c2nc(NCCCN(C)C)c3ccccc3n2)cc1`: the Potency result is “inactive”. As for `CC(C)N(CCC(=O)c1ccc2ccccc2c1)Cc1ccccc1`, the Potency entry was “inactive”. Still for that read-out and setting: as for `C=CCN1CCc2c(cc(O)c(O)c2Cl)C(c2ccccc2)C1` (stereo not given), the entry is “inactive”. The same measure, in the same setting: as for `COc1cccc2c1[C@@H]1CN(CCCCn3c(=O)[nH]c4c(sc5ncc(-c6ccccc6)nc54)c3=O)C[C@@H]1CO2`, the entry is “inactive”; as for `Oc1cc2c(cc1O)CN(C(=S)NCCc1ccc(Cl)cc1)CCC2`, “inactive”; as for `CCN(c1nc(N)c(C(=O)N=C(N)N)nc1Cl)C(C)C`, “inactive”. Still for that read-out and setting: as for `O=c1oc(Cl)c(Cl)c2ccccc12`, the entry is “inactive”; as for `NS(=O)(=O)C#Cc1ccccc1`, “inactive”.

For the molecule `O=C(CCCCCN1CCN(c2ccccc2-c2ccccc2)CC1)NC1CCCc2ccccc21` (stereo not given), the Potency entry is “inactive”. On the same count and under the same terms, as for `COc1ccccc1N1CCN(CCCCNC(=O)c2ccc3ccccc3c2)CC1`, the entry is “inactive”; as for `CC[C@@H](C)[C@H]1O[C@]2(CC[C@@H]1C)C[C@@H]1C[C@@H](C/C=C(\C)[C@@H](O[C@H]3C[C@H](OC)[C@@H](O[C@H]4C[C@H](OC)[C@@H](O)[C@H](C)O4)[C@H](C)O3)[C@@H](C)/C=C/C=C3\CO[C@@H]4[C@H](O)C(C)=C[C@@H](C(=O)O1)[C@]34O)O2`, “inactive”; as for `CCCCN(CC)c1nc(C)nc2c1c(C)cn2-c1c(C)cc(C)cc1C`, “inactive”.

On to `O=C1NC(=O)c2c1c(-c1ccccc1)cc1[nH]c3ccc(O)cc3c21`, for which the Potency result was “inactive”. On the same count and under the same terms, as for `CCOC(=O)N1CCN(/[N+]([O-])=N/Oc2ccc([N+](=O)[O-])cc2[N+](=O)[O-])CC1`, the entry is “inactive”.

The subject of another assay is estrogen-related receptor alpha (ERRalpha) with PGC-1alpha coactivator, human. Nature of the assay: qHTS assay to identify small molecule antagonists of the estrogen related receptor signaling pathway with the pleiotropic PPARgamma coactivator (PGC) (AID 1224821; calls by dose curve; note: nearly all actives have a fitted effect of over 50% in size; note: potency is the fitted concentration of half-maximal effect). Conditions: ERR/PGC reporter cell line, luciferase, antagonist mode; series mostly up to 46.1 µM. Summed up: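 Quantitative HTS for antagonism: PGC/ERR cells received compounds after 6 h attachment and were incubated 18 h at 37 C, with luminescence (One-Glo) as the endpoint.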
For the molecule `CN1CCCC1CCOC(C)(c1ccccc1)c1ccc(Cl)cc1` (stereo not given), the Potency entry is “inactive”. Regarding `CC(C)C[C@H](NC(=O)[C@@H](O)[C@H](N)Cc1ccccc1)C(=O)O`, the Potency was 6.94 µM (active). Still for that read-out and setting: as for `N#C/C(=C\c1ccc(-c2cc(Cl)ccc2Cl)o1)C(=O)Nc1cccc2ncccc12`, the entry is “inactive”; as for `NC(=NCc1ccccc1)NC(=O)c1nc(Cl)c(N)nc1N`, “inactive”; as for `O=C1Nc2ccc(I)cc2/C1=C/c1cc(Br)c(O)c(Br)c1`, “inactive”. With `Nc1c(S(=O)(=O)O)cc(Nc2ccc(Nc3nc(Cl)nc(Nc4ccc(S(=O)(=O)O)cc4)n3)c(S(=O)(=O)O)c2)c2c1C(=O)c1ccccc1C2=O`, the Potency is 18.8 µM (active). The same measure, in the same setting: as for `CC(=O)/C=C1\C(=O)N(C)c2ccccc21`, the figure is 28.7 µM (active).

For `CCCCCCCCCCC(C)(C)C(=O)Nc1c(OC)cc(OC)cc1OC`, the Potency result was “inactive”.

Regarding `C=CCc1cccc(/C=N/NC(=O)CN2CCN(Cc3ccccc3)CC2)c1O`, the Potency entry is “inactive”.

For `Cc1cccc(C2CN(C)CCc3c2cc(O)c(O)c3Cl)c1` (stereo not given), the Potency entry was “inactive”.

On to `CN(C)S(=O)(=O)c1ccc2c(c1)/C(=C/c1cc3c([nH]1)CCCC3)C(=O)N2`, for which the Potency result is “inactive”. Still for that read-out and setting: as for `Oc1ccc(/C=C/c2ccc(/C=C/c3ccc(O)cc3)c(Br)c2)cc1`, the entry is “inactive”.

For `Nc1nc(N)c(N=O)c(OCC2CCCCC2)n1`, the Potency entry is “inactive”. The same measure, in the same setting: as for `Clc1ccc2c(c1)N=C(N1CCNCC1)c1ccccc1N2`, the entry is “inactive”; as for `Cc1cc(Cl)ccc1OCCCC(=O)NO`, “inactive”; as for `COc1ccc(/C=C/c2nc(NCCCN(C)C)c3ccccc3n2)cc1`, 23.7 µM (active). On to `CC(C)N(CCC(=O)c1ccc2ccccc2c1)Cc1ccccc1`, for which the Potency was 19.9 µM (active).

As to `C=CCN1CCc2c(cc(O)c(O)c2Cl)C(c2ccccc2)C1` (stereo not given), the Potency result is “inactive”. The same measure, in the same setting: as for `COc1cccc2c1[C@@H]1CN(CCCCn3c(=O)[nH]c4c(sc5ncc(-c6ccccc6)nc54)c3=O)C[C@@H]1CO2`, the entry is “inactive”; as for `Oc1cc2c(cc1O)CN(C(=S)NCCc1ccc(Cl)cc1)CCC2`, “inactive”.

On to `CN1CCN(CCCN2c3ccccc3Sc3ccc(C(F)(F)F)cc32)CC1`, for which the Potency result was “inactive”. On the same count and under the same terms, as for `COC(=O)C1=C(C)NC(C)=C(C(=O)OC)C1c1cccc(NC(=O)NCCCN2CCC(c3cccc(OC)c3)CC2)c1`, the figure is 31 µM (active); as for `CC[C@@H](C)[C@H]1O[C@]2(CC[C@@H]1C)C[C@@H]1C[C@@H](C/C=C(\C)[C@@H](O[C@H]3C[C@H](OC)[C@@H](O[C@H]4C[C@H](OC)[C@@H](O)[C@H](C)O4)[C@H](C)O3)[C@@H](C)/C=C/C=C3\CO[C@@H]4[C@H](O)C(C)=C[C@@H](C(=O)O1)[C@]34O)O2`, 16.8 µM (active); as for `CCCCN(CC)c1nc(C)nc2c1c(C)cn2-c1c(C)cc(C)cc1C`, 12.8 µM (active). Still for that read-out and setting: as for `O=C1NC(=O)c2c1c(-c1ccccc1)cc1[nH]c3ccc(O)cc3c21`, the entry is “inactive”.

Test system in the next assay: not listed separately
In words: qHTS assay to identify small molecule antagonists of the estrogen related receptor signaling pathway with the pleiotropic PPARgamma coactivator (PGC) cell viability counter screen (AID 1224822; note: potency is the fitted concentration of half-maximal effect). Conditions: ERR/PGC reporter cell line viability counter screen; series mostly up to 46.1 µM. Summed up: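 Seed PGC/ERR cells (2,000/well); incubate 6 h at 37 C/5% CO2; pin-transfer compounds in DMSO; incubate 17.5 h at 37 C; add CellTiter-Fluor; after 30 min read fluorescence.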
`COc1cc(OC)cc(-c2cc3cnc(N)nc3nc2NC(=O)NC(C)(C)C)c1`: the Potency result is “inactive”. The same measure, in the same setting: as for `CC(C)C[C@H](NC(=O)[C@@H](O)[C@H](N)Cc1ccccc1)C(=O)O`, the entry is “inactive”; as for `N#C/C(=C\c1ccc(-c2cc(Cl)ccc2Cl)o1)C(=O)Nc1cccc2ncccc12`, 14.4 µM (active).

For the molecule `O=[N+]([O-])c1ccc2c(c1)S(=O)(=O)C=C2`, the Potency is 11.4 µM (active). The same measure, in the same setting: as for `O=C1Nc2ccc(I)cc2/C1=C/c1cc(Br)c(O)c(Br)c1`, the entry is “inactive”; as for `C[C@H](Cc1ccc(O)c(O)c1)[C@@H](C)Cc1ccc(O)c(O)c1`, “inactive”.

As to `CCCCCCCCCCC(C)(C)C(=O)Nc1c(OC)cc(OC)cc1OC`, the Potency entry is “inactive”. Same read-out and setting: as for `CN(C)S(=O)(=O)c1ccc2c(c1)/C(=C/c1cc3c([nH]1)CCCC3)C(=O)N2`, the entry is “inactive”; as for `C=CCN1CCc2c(cc(O)c(O)c2Br)[C@@H](c2ccccc2)C1`, “inactive”; as for `C=CCN1CCc2c(cc(O)c(O)c2Cl)C(c2ccccc2)C1` (stereo not given), “inactive”. The same measure, in the same setting: as for `Oc1cc2c(cc1O)CN(C(=S)NCCc1ccc(Cl)cc1)CCC2`, the entry is “inactive”; as for `CN1CCN(CCCN2c3ccccc3Sc3ccc(Cl)cc32)CC1`, 27.6 µM (active). Turning to `COC(=O)C1=C(C)NC(C)=C(C(=O)OC)C1c1cccc(NC(=O)NCCCN2CCC(c3cccc(OC)c3)CC2)c1`, the Potency is 20.3 µM (active).

`CC[C@@H](C)[C@H]1O[C@]2(CC[C@@H]1C)C[C@@H]1C[C@@H](C/C=C(\C)[C@@H](O[C@H]3C[C@H](OC)[C@@H](O[C@H]4C[C@H](OC)[C@@H](O)[C@H](C)O4)[C@H](C)O3)[C@@H](C)/C=C/C=C3\CO[C@@H]4[C@H](O)C(C)=C[C@@H](C(=O)O1)[C@]34O)O2`: the Potency was 23.7 µM (active).

Turning to `CCCCN(CC)c1nc(C)nc2c1c(C)cn2-c1c(C)cc(C)cc1C`, the Potency is 16.8 µM (active).
